# PfHsp90 set2: growth inhibition of PfHsp90-expressing yeast, primary screen, antimalarial PfHsp90 inhibitor project, S. cerevisiae, BacTiter-Glo luminescence, single point, set 2; BacTiter-Glo ATP, 48 h; yeast lacking PDR1 and PDR3 efflux regulators; inhibition, % at 9.4 µM; 0.32% of 310,000 active;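 active means every replicate shows inhibition above about 80%, whatever the replicate mean, limit read from the data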
# tim23-1 inh: growth inhibitors of tim23-1 mutant yeast, primary screen, luminescence, uHTS; 1.3% of 330,000 active; inhibition, % at 20 µM; S. cerevisiae tim23-1 growth, BacTiter-Glo luminescence, 24 h; AID 463212, 2010;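 active means growth inhibition of the mutant yeast at or above 50%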;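 further: temperature-sensitive mutant grown at 25 °C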
# NALP1 yeast inh: NALP1 inflammasome inhibitors in reconstituted yeast, colorimetric, S. cerevisiae, triplicate retest; inhibition, % at 10 µM; S. cerevisiae NALP1/ASC/caspase-1 growth, X-gal OD620, 72 h; 0.61% of 280,000 active; in the data active means inhibition mostly above about 24%, no sharp cut-off; inactive means mostly below about 32%
# NALP3 yeast inh: NALP3 inflammasome inhibitors in reconstituted yeast, primary screen, luminescence, uHTS | Yeast reconstituted NLRP3/ASC/caspase-1, beta-gal luminescence, 24 h | inhibition, % at 10 µM | 0.39% of 330,000 active;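 active means inhibition of 50% or more; inactive means inhibition below 50%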
# TIM10 inh: growth inhibitors of isogenic TIM10 control yeast, primary screen, counter-screen for tim10-1 yeast inhibitor project, luminescence, uHTS; inhibition, % at 10 µM; S. cerevisiae TIM10 strain growth, BacTiter-Glo luminescence, 24 h; 1.4% of 330,000 active;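 active means inhibition of 40% or more at the single tested concentration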;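 further: wild-type TIM10 isogenic control strain grown at permissive 25 °C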
# tim10-1 inh: growth inhibitors of tim10-1 mutant yeast, primary screen, luminescence, uHTS; 2.2% of 330,000 active; inhibition, % at 20 µM; S. cerevisiae tim10-1 ts strain growth, BacTiter-Glo, 24 h;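 active means inhibition of at least 40%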;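 further: mutant grown at 25 °C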
# tim10-1 conf: growth inhibitors of tim10-1 mutant yeast, confirmation, single concentration, luminescence, S. cerevisiae | shares compounds with tim10-1 inh | S. cerevisiae tim10-1 ts strain growth, BacTiter-Glo, 24 h | inhibition, % at 20 µM | 56% of 7,400 active | AID 463213, 2010;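 active means inhibition of yeast growth at or above a set limit in either of two repeat tests at 20 µM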;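 further: tim10-1 mutant grown at permissive 25 °C to find synthetic lethal compounds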
# A number is an active result; – = inactive; · = no result shown. Sampled rows, rich in hits. Any-hit rate of the full collection: about 4.1%.
SMILES,PfHsp90 set2,tim23-1 inh,NALP1 yeast inh,NALP3 yeast inh,TIM10 inh,tim10-1 inh,tim10-1 conf
COc1ccc(N2CCN(C(=O)c3ccc(NC(=O)C4=CSCCO4)cc3)CC2)cc1,–,–,–,–,–,43,29
CCCCNc1ncnc2c1cnn2Cc1ccc(Cl)cc1,–,–,–,–,–,40,–
COc1ccc2c(C)c(C(=O)N3CCN(Cc4ccccc4)CC3)oc2c1,–,–,–,–,–,–,·
CCN(CC)CC(=O)N1CCCC(N2CCN(c3cccc(C(F)(F)F)c3)CC2)C1 (stereo not drawn),–,–,–,–,–,–,·
Nc1ncnc2c1ncn2[C@@H]1O[C@H](CNCc2ccccc2OC2OC(CO)C(O)C(O)C2O)[C@@H](O)[C@H]1O (stereo partly drawn),–,–,·,·,–,–,·
Cc1ccc(S(=O)(=O)N2CCN(C(=O)COC(=O)CC(C)c3ccccc3)CC2)c(C)c1 (stereo not drawn),–,–,·,–,–,–,·
Cc1nn(-c2ccccc2)c(N2CCCC2)c1/C=N/NC(=O)c1ccccc1O,–,–,–,–,–,–,·
CCCc1[nH]c2ccc(C#N)cc2c1CCC,–,–,–,–,–,53,33
Cc1c(NC(=O)/C(C#N)=C/c2ccc(-c3ccc(Cl)cc3)o2)c(=O)n(-c2ccccc2)n1C,–,–,–,–,–,41.6,29.8
O=C(Nc1ccc2c(c1)OCO2)c1ccc(Br)s1,–,–,–,–,–,–,·
C=CCc1c(C)nc(SC)nc1Nc1ccc(C(=O)O)cc1,–,–,·,–,–,–,·
C=C(C)C(=O)NNc1ccccc1,–,–,27,–,–,41,37
c1coc(CN(Cc2cccs2)Cc2nnnn2C2CCCCC2)c1,–,–,–,–,–,–,·
COC(=O)c1ccc(Sc2nnnn2-c2ccccc2)c([N+](=O)[O-])c1,–,–,–,–,–,49.9,34.9
O=C(NCCCN1CCOCC1)c1ccc(/C=C2\Oc3ccccc3N(Cc3ccccc3F)C2=O)cc1,–,–,–,–,–,47,–
CNc1sc(C(=O)c2ccc(F)cc2)c(N)c1-c1nc2ccccc2s1,–,–,–,–,–,41.5,–
COc1ccc(-c2nnc3c4ccccc4c(C)nn23)cc1,·,–,–,–,–,49,–
N#C/C(=N\Nc1cccc2ccccc12)c1nnc2n1CCCCC2,–,–,–,–,–,40,–
COc1cc(-c2cc(=O)c3c(O)c(OC)c(OC)cc3o2)cc(OC)c1O,–,–,–,–,–,42.1,–
Cc1ccc2sc(N(CCCN(C)C)C(=O)c3ccc(S(=O)(=O)N4CCc5ccccc5C4)cc3)nc2c1C,–,–,·,–,–,40,–
O=C(CCCOc1ccc(Cl)cc1Cl)n1nnc2ccccc21,–,–,–,–,–,53.6,38.6
CCN(Cc1ccncc1)Cc1cn(C)nc1-c1ccc(Oc2ccccc2)cc1,–,–,–,–,–,–,·
Cc1ccc(C(=O)N2CCN(c3cccc(Cl)c3)CC2)cc1C,–,–,–,–,–,50.2,–
Cn1c(SCc2ccc(C#N)cc2)nnc1-c1ccccc1,–,–,–,–,–,–,·
Cc1cccc(Cn2ccc(NC(=O)c3cccnc3)n2)c1,–,–,–,–,–,–,·
SMILES,PfHsp90 set2,tim23-1 inh,NALP1 yeast inh,NALP3 yeast inh,TIM10 inh,tim10-1 inh,tim10-1 conf
Cc1nn(-c2ccccc2)c2c1C(c1ccc([N+](=O)[O-])cc1)C(C#N)=C(N)O2 (stereo not drawn),–,–,–,–,–,–,·
O=C(NNC(=S)Nc1ccc(Br)cc1)c1ccc(N2CCOCC2)c([N+](=O)[O-])c1,–,–,–,–,–,44,–
C=C(C)CNC(=S)N/N=C1\CCCCc2ccccc21,–,–,–,–,–,55.1,41.0
CC12CCC(C(=O)N3CCN(C(c4ccccc4)c4ccccc4)CC3)(OC1=O)C2(C)C (stereo not drawn),–,–,–,–,–,41.3,–
Clc1ccc(Cn2ncc3c(N4CCCCC4)ncnc32)c(Cl)c1,–,–,–,–,–,43,–
CCCCn1c(=N)c(S(=O)(=O)c2ccc(Br)cc2)cc2c(=O)n3cccc(C)c3nc21,–,–,–,–,–,44.2,–
CCOC(=O)CNC(=O)c1cc(-c2ccccn2)nc2c(C)c(Cl)ccc12,·,–,–,–,–,41,–
Cc1cc(F)ccc1S(=O)(=O)N1CCCOC1CNC(=O)C(=O)NCc1ccc2c(c1)OCO2 (stereo not drawn),–,–,–,–,–,–,·
CC1CCCN(C(=S)SCC(=O)c2cc(Br)cc(Br)c2O)C1 (stereo not drawn),·,–,–,–,–,50,46
CN(C)c1ccccc1C(=O)c1ccccc1N(C)C,–,–,–,–,–,40,–
CC(=O)CSc1nc(N)c(C#N)c(-c2cccs2)c1C#N,·,–,–,–,–,–,·
Cc1ccc2nc(NC(=S)NC(=O)c3ccco3)sc2c1,–,·,–,·,·,·,·
c1ccc2sc(-c3ccc4c(c3)OCO4)nc2c1,–,–,–,–,–,45.3,45.5
CCSc1cc(C)nc2c(-c3ccccc3)c(C)nn12,–,–,–,–,–,40.2,–
CCOC(=O)NC1=NCC(C)(C)S1,–,·,·,·,·,·,·
CCOc1cc(C2Nc3cccc4cccc(c34)N2)ccc1O,–,–,–,–,–,51,–
C=CCN(c1ccccc1)S(=O)(=O)c1cccc(C(=O)N2CC(C)CC(C)C2)c1 (stereo not drawn),–,–,–,–,–,–,·
CCOc1ccc(C(C)=O)cc1COC(=O)c1ccc2c(c1)NC(=O)CS2,–,–,·,–,–,–,·
COc1cc(/C=N/NC(=O)c2cc(-c3ccccc3)nc3ccccc23)ccc1O,–,–,–,–,–,41.2,–
COc1cccc(CNC(=O)CN2C(=O)c3ccccc3S2(=O)=O)c1,·,–,·,–,–,–,·
CCCc1nc([N+](=O)[O-])c(S(=O)(=O)c2ccccc2)n1CC(C)C,–,–,–,–,–,50,–
CCCc1cc(=O)[nH]c(SCC(=O)N2CCc3ccccc3C2)n1,·,–,·,–,–,–,·
COc1ccc(OC)c(NC(=O)C2COc3ccccc3O2)c1 (stereo not drawn),–,–,–,–,–,–,·
CSc1ccc(/C=N/NC(=O)CN2CCN(Cc3ccccc3)CC2)cc1,–,–,–,–,–,–,·
CCN(CC)c1ncccc1C(=O)NCc1cccs1,–,–,–,–,–,–,·
Cc1noc(C)c1COc1ccc(C(=O)NCc2cccs2)cc1,·,–,·,–,–,–,·
